SMN2 splice enh: qHTS Assay for Enhancers of SMN2 Splice Variant Expression. HEK293 SMN2-luciferase splicing reporter, luminescence, 30-36 h. Potency, µM (titrated, usually from 46.1 µM), usual class: activators. 2.8% of 210,000 active. AID 1458, 2008; also: nearly all actives have a fitted effect of over 55% in size
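HEK293 cells carry an SMN2 minigene-luciferase reporter in which exon 7 inclusion puts luciferase in frame. Cells were seeded at 2000 cells/well, attached for 10-12 hours, then exposed to compounds for 30-36 hours at 37C before ONE-Glo luminescence.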
NPC1 promoter act: qHTS Assay for NPC1 Promoter Activators; Huh7 NPC1 promoter luciferase reporter, 24 h; Potency, µM (doses to about 9.22 µM), most hits filed as activators; 2.4% of 320,000 active; also: nearly all actives have a fitted effect of over 60% in size
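Compounds in DMSO were transferred onto Huh7 NPC1-luciferase reporter cells pre-incubated 2 h; after 24 h at 37 °C, Amplite reagent was dispensed and luminescence recorded 10 min later.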
ELG1 genotox: qHTS screen for small molecules that induce genotoxicity in human embryonic kidney (HEK293T) cells expressing luciferase-tagged ELG1 | HEK293T ELG1-luciferase reporter, luminescence, 16 h | Potency, µM (highest dose often 46 µM), usual class: activators | 1.3% of 330,000 active | AID 504466, 2011; also: nearly all actives have a fitted effect of over 60% in size
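Reporter readout depends on ELG1 protein level, which increases with genetic stress. After 16 hr compound exposure at 37 °C, luciferase activity was quantified using ONE-Glo.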
FLuc counter: qHTS profiling assay for firefly luciferase inhibitor/activator using purifed enzyme and Km concentrations of substrates (counterscreen for miR-21 project); Luciferin 4-monooxygenase (Photinus pyralis), P08659; purified FLuc, Km substrates, luminescence inhibition; Potency, µM (series often up to 57.5 µM), actives largely listed as inhibitors; 6.9% of 360,000 active; also: nearly all actives have a fitted effect of over 55% in size
Target sequence (P08659 whole entry, looked up): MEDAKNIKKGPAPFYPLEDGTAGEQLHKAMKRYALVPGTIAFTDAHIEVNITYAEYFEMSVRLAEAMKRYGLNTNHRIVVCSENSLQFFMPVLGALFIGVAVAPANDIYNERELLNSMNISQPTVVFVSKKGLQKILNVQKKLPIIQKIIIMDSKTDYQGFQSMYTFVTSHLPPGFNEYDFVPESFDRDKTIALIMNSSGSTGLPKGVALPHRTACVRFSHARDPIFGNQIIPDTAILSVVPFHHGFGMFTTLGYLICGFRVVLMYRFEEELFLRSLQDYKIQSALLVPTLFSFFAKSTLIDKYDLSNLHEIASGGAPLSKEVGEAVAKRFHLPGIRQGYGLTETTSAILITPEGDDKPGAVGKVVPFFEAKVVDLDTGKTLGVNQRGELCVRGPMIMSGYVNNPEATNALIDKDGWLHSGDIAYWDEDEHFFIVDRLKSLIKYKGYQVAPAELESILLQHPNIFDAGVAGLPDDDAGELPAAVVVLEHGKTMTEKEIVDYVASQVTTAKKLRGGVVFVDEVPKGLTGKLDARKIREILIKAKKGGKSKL
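Biochemical qHTS of compounds, final roughly 60 µM downward over six points, against 10 nM purified firefly luciferase using Km concentrations of substrates (10 uM D-luciferin, 10 uM ATP) in Tris acetate pH 7.5 buffer; luminescence output.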
Rab9 promoter act: qHTS Assay for Rab9 Promoter Activators | Huh7 Rab9 promoter-luciferase reporter, luminescence, 24 h | 2.8% of 320,000 active | Potency, µM (titrated, usually from 9.22 µM), usual class: activators | AID 485297, 2010; also: nearly all actives have a fitted effect of over 60% in size
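Luminescence from Amplite-detected luciferase (10 minutes, ambient) reports Rab9 promoter activation. Before that, stable Rab9-luciferase Huh7 cells (1500/well, reduced-serum OP-MEM I plus 10% FBS) were exposed to compound for 24 hours at 37C.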
Large screens that a line does not name were inactive. Hits are enriched below; roughly 7.4% of the tested compounds scored in any of these assays. Calls follow the shape of the dose curve; as a rule, active = well fitted curve in the direction sought with a large enough effect; inconclusive = small, poorly fitted or top-dose-only effect, or another doubt; inactive = no such curve, though single readings can be large; an effect the other way counts as inactive or inconclusive.

COc1ccccc1-n1c(SCC(=O)NC2CC2)nc2ccccc2c1=O	none (no result: SMN2 splice enh)
COc1ccc(C(c2sc3ncnn3c2O)N2CCN(c3ccccc3F)CC2)cc1OC (configuration not stated)	ELG1 genotox inconclusive, FLuc counter 7.6µM
CCc1cc(C(=O)c2ccc(OC)cc2)c(N)s1	none (no result: SMN2 splice enh)
CS(=O)(=O)c1ccc2nc(NC(=O)C3CCCO3)sc2c1 (configuration not stated)	none (no result: SMN2 splice enh)
CC(C)(C)n1cc(S(=O)(=O)c2ccccc2)[nH]c1=O	none
Cc1ccccc1C(=O)NCCOc1ccccc1Cl	NPC1 promoter act 0.63µM, ELG1 genotox 5.8µM, FLuc counter 8.5µM, Rab9 promoter act 0.56µM (no result: SMN2 splice enh)
Cc1ccc(N=c2oc3cc(O)ccc3cc2C(N)=O)cc1	NPC1 promoter act inconclusive, FLuc counter 19µM, Rab9 promoter act 4.47µM (no result: SMN2 splice enh)
CCc1nnc(NC(=O)CSc2ccc(-c3nc4ccccc4[nH]3)cn2)s1	SMN2 splice enh inconclusive, NPC1 promoter act inconclusive, ELG1 genotox inconclusive, FLuc counter inconclusive, Rab9 promoter act 2.5µM
O=C(NN=C1CCCC1)c1ccccc1OCCOc1ccccc1	none
Oc1ccc(C=Nc2ccccc2-c2nc3ccccc3[nH]2)cc1	SMN2 splice enh 12.6µM, NPC1 promoter act inconclusive, FLuc counter 26.9µM
O=C(CSc1ccc(-c2nc3ccccc3[nH]2)cn1)Nc1ccc(S(=O)(=O)NC2CC2)cc1	FLuc counter 1.5µM
Cc1cc(C(=O)Nc2ccccn2)cs1	SMN2 splice enh 7.9µM, NPC1 promoter act 1.4µM, ELG1 genotox inconclusive, FLuc counter 11µM, Rab9 promoter act 1.4µM
Cc1ccc(/C=C/c2onc(C)c2S(=O)(=O)N2CCC(C(=O)N3CCN(c4ccccc4F)CC3)CC2)cc1	none (no result: SMN2 splice enh, NPC1 promoter act, ELG1 genotox, Rab9 promoter act)
Cc1ccc2[nH]c(=O)c(CN(Cc3ccccc3)C(=S)NCCCN(C)C)cc2c1	NPC1 promoter act 0.32µM, ELG1 genotox 0.73µM, FLuc counter 0.76µM, Rab9 promoter act 0.32µM (no result: SMN2 splice enh)
Cc1cc(C(=O)CSc2nc3ccc(Cl)cc3[nH]2)c(C)n1C	none
CCCn1cc(NC(=O)c2cc(-c3ccccc3)on2)cn1	ELG1 genotox 23µM, FLuc counter 13µM, Rab9 promoter act inconclusive
Nn1c(SCC(=O)NC2CCS(=O)(=O)C2)nnc1-c1ccco1 (configuration not stated)	none (no result: SMN2 splice enh, NPC1 promoter act, FLuc counter, Rab9 promoter act)
CCN(Cc1cccs1)C(=O)CN1C(=O)NC2(CCCc3ccccc32)C1=O (configuration not stated)	none (no result: SMN2 splice enh)
Cc1ccc2c(c1)N(CC(=O)NC1CCCCCC1)C(=O)c1cccnc1O2	none (no result: SMN2 splice enh)
Cc1cccc(-n2ncc3c(N4CCC(C)CC4)ncnc32)c1	SMN2 splice enh 2.51µM, NPC1 promoter act 1.12µM, ELG1 genotox inconclusive, FLuc counter 1.9µM, Rab9 promoter act 0.891µM
CC1CCN(c2ccc(NC(=S)NC(=O)c3ccco3)cc2)CC1	FLuc counter 12µM, Rab9 promoter act inconclusive
Cc1ccnc(NC(=O)c2cc3ccccc3oc2=O)c1	SMN2 splice enh 11.2µM, NPC1 promoter act 1.58µM, ELG1 genotox inconclusive, FLuc counter 0.849µM, Rab9 promoter act 1.12µM
O=C(Nc1cccc(OC(=O)c2ccco2)c1)c1ccco1	none
CS(=O)(=O)c1ccc2nc(NC(=O)C3COc4ccccc4O3)sc2c1 (configuration not stated)	FLuc counter 10.7µM (no result: SMN2 splice enh)
Cc1cnc(NC(=O)c2cncc(Br)c2)s1	NPC1 promoter act 2.24µM, ELG1 genotox inconclusive, FLuc counter 8.49µM, Rab9 promoter act 1.26µM (no result: SMN2 splice enh)
CCOC(=O)C1C(=O)OC(C)(C)C1C(CC)C(=O)c1c(C)cc(C)cc1C (configuration not stated)	none (no result: SMN2 splice enh)
CCOC(=O)c1sc(NC(=O)c2cccnc2)nc1C	ELG1 genotox inconclusive, FLuc counter 15.1µM
O=S(=O)(c1cccs1)N1CCCc2cccc(O)c21	FLuc counter 19µM, Rab9 promoter act 3.5µM
O=C(O)CCSC1CC(=O)N(c2ccccc2)C1=O (configuration not stated)	none (no result: SMN2 splice enh)
O=C(Nc1ccccc1)N1CCN(CCc2ccccc2)CC1	none
C=CCN1c2ccccc2[C@]23C[C@@H](C(=O)OC)N(S(=O)(=O)CCCC)C2=NC(C(=O)OC)=C(C(=O)OC)[C@H]13	none (no result: NPC1 promoter act, ELG1 genotox, FLuc counter, Rab9 promoter act)
CC(=O)N1CCN(c2ccc(NC(=O)c3ccco3)cc2)CC1	NPC1 promoter act inconclusive, ELG1 genotox inconclusive, FLuc counter 17µM, Rab9 promoter act inconclusive (no result: SMN2 splice enh)
COc1cccc(N2C(=O)C3NN=C(C(=O)CN4C(=O)c5ccccc5C4=O)C3C2=O)c1 (configuration not stated)	none (no result: SMN2 splice enh)
COc1ccc(N2CCN(S(=O)(=O)c3ccc4c(c3)CC(C)N4C(C)=O)CC2)cc1 (configuration not stated)	none (no result: SMN2 splice enh, NPC1 promoter act, ELG1 genotox, Rab9 promoter act)

Screening results as filed in PubChem.
